# PubChem BioAssay (NCI)
# Compounds without any hit were thinned out: in the full panel of roughly 79,000, 15% have a hit. Values without a mark were called inactive. Activity calls are given as the source filed them. Cut-off read from the data, not from the text of the source: active = growth inhibition above about 70%; inactive = the rest.
# Assays:
# [1] = NCI Yeast Anticancer Drug Screen. Data for the rad50 strain (AID 155);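 note: 0% = growth of vehicle-only cultures of the same strain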; details: S. cerevisiae rad50 strain growth inhibition, active compounds read high
# In short: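 A DNA repair-deficient yeast mutant serves as the test organism; compound-induced growth inhibition is calculated against vehicle-treated cells.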
# [2] = NCI Yeast Anticancer Drug Screen. Data for the mec2-1 strain (AID 157); details: S. cerevisiae mec2-1 strain, active compounds read high
# In short: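 Mutant yeast (mec2-1) grown with compound; growth inhibition relative to vehicle control reported.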
# [3] = NCI Yeast Anticancer Drug Screen. Data for the sgs1 mgt1 strain (AID 161);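 note: 0% = growth of cultures given vehicle only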; details: S. cerevisiae sgs1 mgt1 strain, active compounds read high
# In short: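 Growth of a repair-deficient yeast mutant was monitored after compound treatment and expressed as inhibition relative to vehicle-treated cultures.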
# [4] = NCI Yeast Anticancer Drug Screen. Data for the cln2 rad14 strain (AID 165);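 note: 0% = growth equal to vehicle treated cultures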; details: S. cerevisiae cln2 rad14 strain, active compounds read high
# In short: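 Readout is yeast growth inhibition versus vehicle-treated controls, using a strain with cln2 and rad14 alterations exposed to compound.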
# [5] = NCI Yeast Anticancer Drug Screen. Data for the bub3 strain (AID 167); details: S. cerevisiae bub3 mutant strain, active compounds read high
# In short: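 Inhibition values come from growth of compound-treated mutant yeast normalised to vehicle-treated controls.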
# [6] = NCI Yeast Anticancer Drug Screen. Data for the mlh1 rad18 strain (AID 175); details: S. cerevisiae mlh1 rad18 strain growth inhibition, active compounds read high
# In short: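 Genetically defined yeast (DNA repair-deficient) exposed to compounds; growth inhibition determined relative to vehicle.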
# [7] = at 5.0 µM (retest, dose inferred, filed as 0.5)
# [8] = at 50.0 µM (retest, dose inferred, filed as 5.0)
Structure (SMILES),"growth inhibition [1, 7] [%]","growth inhibition [1, 8]",growth inhibition ([1]; at 50.0 µM),"growth inhibition [2, 7] [%]","growth inhibition [2, 8]",growth inhibition ([2]; at 50.0 µM),"growth inhibition [3, 7] [%]","growth inhibition [3, 8]",growth inhibition ([3]; at 50.0 µM),"growth inhibition [4, 7] [%]","growth inhibition [4, 8]",growth inhibition ([4]; at 50.0 µM),"growth inhibition [5, 7]","growth inhibition [5, 8]",growth inhibition ([5]; at 50.0 µM),"growth inhibition [6, 7] [%]","growth inhibition [6, 8]",growth inhibition ([6]; at 50.0 µM)
C[C@H](CCC(=O)O)[C@H]1CC[C@H]2[C@@H]3CC[C@@H]4C[C@H](O)CC[C@]4(C)[C@H]3C[C@H](O)[C@]12C,-14,95% (active),99.2% (active),1,98% (active),98.8% (active),-1,97% (active),99.3% (active),-34,98% (active),99.3% (active),-16%,99% (active),98.8% (active),-11,98% (active),99% (active)
O=c1[nH]ncc(SCc2ccccc2)c1SCc1ccccc1,8,35%,97.2% (active),3,53%,97.9% (active),1,58%,98% (active),8,31%,96.1% (active),14%,37%,98.4% (active),8,57%,96.5% (active)
[N-]=[N+]=Nc1c([N+](=O)[O-])c(=O)n(-c2ccccc2)c2ccccc12,-8,34%,65.1%,-3,54%,67.3%,0,32%,70% (active),27,21%,46.9%,-21%,62%,61%,4,57%,68.2%
COc1ccccc1/C=C(\NC(=O)c1ccccc1)c1nc2ccccc2[nH]1,42,96% (active),97.8% (active),30,98% (active),95% (active),38,99% (active),96.4% (active),16,74% (active),95% (active),3%,88% (active),98% (active),21,96% (active),96.4% (active)
CN(NC(=O)c1cccs1)C1=NCCCN1,43,83% (active),-18.2%,8,21%,-4.9%,65,76% (active),-16.9%,6,33%,10.3%,18%,22%,4.8%,23,55%,-20.7%
CC1C=CC(C)C2C(=O)C3C(C)C=CC(C)C3C(=O)C12 (stereo not given),0,-7%,-10.3%,6,14%,-6.45%,-1,9%,3.65%,18,23%,38.5%,-12%,0%,18.9%,1,-7%,8.9%
CN(O)C(=S)c1ccccc1,50,87% (active),91.7% (active),43,73% (active),93.3% (active),55,99% (active),92.5% (active),41,99% (active),89.6% (active),95% (active),99% (active),91.8% (active),36,67%,86.7% (active)
O=C(Nn1cc(F)c(=O)[nH]c1=O)C12CC3CC(CC(C3)C1)C2,41,92% (active),21.8%,20,96% (active),51.4%,42,96% (active),91.4% (active),20,52%,86.1% (active),41%,90% (active),87.5% (active),41,97% (active),57.9%
O=c1[nH]cnc2nc(I)[nH]c12,1,3%,14.8%,-9,-3%,0.05%,-5,5%,-0.3%,1,-7%,38.5%,-1%,-8%,30.1%,7,-5%,6%
Nc1nc(-c2ccccc2)nc(Cl)c1I,0,17%,74.7% (active),-3,24%,28.9%,3,43%,78% (active),3,21%,15.6%,-10%,16%,-5.25%,-4,21%,81.4% (active)
